This is one part of the list. Activity calls are given as the source filed them. Rule as the data show it: active = inhibition above about 39%; inactive = the rest.

Broadly, the inhibition is the change of the read-out against control, counted positive when it falls.

This test addresses Cysteine protease ATG4B (Homo sapiens) (UniProt Q9Y4P1). The experiment in a line: re-tested blockers of ATG4B cleavage activity – biochemical, fluorescence, single concentration, confirmation (AID 504757). The following applies: ATG4B protease fluorescent substrate cleavage assay; at 8.33 µM; stronger effect = higher value.

Sequence of Cysteine protease ATG4B (Homo sapiens) (Q9Y4P1 whole entry, looked up): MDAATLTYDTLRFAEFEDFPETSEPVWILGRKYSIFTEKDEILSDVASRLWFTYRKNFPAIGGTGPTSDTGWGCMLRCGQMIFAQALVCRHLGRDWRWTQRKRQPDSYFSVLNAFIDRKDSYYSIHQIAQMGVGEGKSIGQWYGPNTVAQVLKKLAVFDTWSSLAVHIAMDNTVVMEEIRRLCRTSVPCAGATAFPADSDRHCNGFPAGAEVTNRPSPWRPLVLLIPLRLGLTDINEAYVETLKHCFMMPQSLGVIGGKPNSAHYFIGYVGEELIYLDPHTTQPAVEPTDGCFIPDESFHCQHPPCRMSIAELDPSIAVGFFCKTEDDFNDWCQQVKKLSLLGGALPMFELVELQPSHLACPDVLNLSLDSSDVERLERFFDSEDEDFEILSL

Consider `Cc1cc(OCc2cc(C(=O)O)oc2C)c2c3c(c(=O)oc2c1)CCCC3`, for which the inhibition was 66.3% (active).

These data come from PubChem BioAssay AID504757 (Sanford-Burnham Center for Chemical Genomics, 2011).
